BAZ2B block: BAZ2B (human) inhibition. Q9UIF8. AlphaScreen BAZ2B-H3K14Ac peptide displacement. Potency, µM (series often up to 114 µM), actives largely listed as inhibitors. 4.4% of 360,000 active. AID 504333; also: nearly all actives have a fitted effect of over 60% in size
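Complex of BAZ2B and biotin-H3K14Ac (50 nM apiece) forms over 30 min at RT, then faces library compounds up to 110 uM for another 30 min; AlphaScreen beads added, 20 min dark incubation, luminescence read.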
HP1b binding inh: inhibitors of HP1-beta chromodomain binding to methylated histone tails | Potency, µM (highest dose often 114 µM), usual class: inhibitors | 0.56% of 390,000 active | AlphaScreen HP1-beta / biotin-H3K9me3 peptide binding | AID 540317 | P83916; also: nearly all actives have a fitted effect of over 70% in size
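HP1-beta protein (50 nM final) preincubated 30 min at room temperature with biotinylated H3(1-18)K9me3 peptide (50 nM) in PBS pH 7.4, 0.01% Tween-20, then compound added for 30 min. AlphaScreen streptavidin donor/nickel chelate acceptor beads (10 ug/mL final), 30 min dark, luminescence read.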
PLK1 PBD block: blocks phosphopeptide binding to human PLK1 polo-box domain. P53350. Plk1 PBD binding of FITC phosphopeptide, fluorescence polarization. Potency, µM, most hits filed as inhibitors. 2.8% of 360,000 active. AID 720504; also: series mostly up to about 57 µM; nearly all actives have a fitted effect of over 65% in size
Sfp PPTase inh: blocks B. subtilis Sfp PPTase activity; Q9F4F7; Biochemical Sfp PPTase activity, qHTS; Potency, µM, most hits filed as inhibitors; 3.5% of 310,000 active; AID 1490;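 also: the enzyme is Sfp with the accession as filed and its product quenches rhodamine fluorescence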
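With Hepes-Na pH 7.6 buffer containing 10 mM MgCl2, Sfp (15 nM) modified BHQ-2-YbbR (12.5 uM) using rhodamine-CoA (5 uM). Two reads 30 minutes apart at 525/598 nm yielded each well's rate.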
JMJD2A Tudor: blocks the human JMJD2A Tudor domain; O75164; AlphaScreen JMJD2A-Tudor / H3K4me3 peptide binding; Potency, µM (series often up to 114 µM), hits mostly inhibitors; 4.4% of 390,000 active; AID 504339; also: nearly all actives have a fitted effect of over 50% in size
Target sequence (O75164 whole entry, looked up, the tested form may be a part): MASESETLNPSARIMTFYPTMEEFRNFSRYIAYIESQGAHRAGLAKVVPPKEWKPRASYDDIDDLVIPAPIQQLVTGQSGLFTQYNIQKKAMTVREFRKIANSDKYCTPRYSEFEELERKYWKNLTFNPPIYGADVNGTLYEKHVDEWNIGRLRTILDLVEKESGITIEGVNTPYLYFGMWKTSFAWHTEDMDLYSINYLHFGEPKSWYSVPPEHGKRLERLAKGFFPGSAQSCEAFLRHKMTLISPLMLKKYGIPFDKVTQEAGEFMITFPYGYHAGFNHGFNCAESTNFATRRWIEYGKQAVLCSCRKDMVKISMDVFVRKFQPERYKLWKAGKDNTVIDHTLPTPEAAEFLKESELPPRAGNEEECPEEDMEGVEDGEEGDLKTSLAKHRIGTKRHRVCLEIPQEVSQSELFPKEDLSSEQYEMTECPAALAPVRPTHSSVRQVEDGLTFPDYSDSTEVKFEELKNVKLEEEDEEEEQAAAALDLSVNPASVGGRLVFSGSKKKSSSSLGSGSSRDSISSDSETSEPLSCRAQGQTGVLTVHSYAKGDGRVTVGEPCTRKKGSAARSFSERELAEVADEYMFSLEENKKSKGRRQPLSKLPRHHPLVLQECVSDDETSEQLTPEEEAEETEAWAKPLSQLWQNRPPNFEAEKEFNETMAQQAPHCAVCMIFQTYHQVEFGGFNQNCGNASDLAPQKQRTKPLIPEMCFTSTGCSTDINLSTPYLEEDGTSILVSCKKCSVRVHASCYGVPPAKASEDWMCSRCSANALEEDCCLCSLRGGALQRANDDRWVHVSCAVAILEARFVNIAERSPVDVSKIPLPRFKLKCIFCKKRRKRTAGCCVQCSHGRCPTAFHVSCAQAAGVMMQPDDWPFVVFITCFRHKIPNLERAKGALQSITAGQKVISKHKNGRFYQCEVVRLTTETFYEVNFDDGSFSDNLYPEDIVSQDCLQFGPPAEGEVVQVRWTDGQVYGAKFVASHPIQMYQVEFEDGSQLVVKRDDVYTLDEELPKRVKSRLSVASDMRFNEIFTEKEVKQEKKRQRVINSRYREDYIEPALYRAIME
G9a block: inhibitors of human histone lysine methyltransferase G9a. AID 504332. G9a H3K9 monomethylation, AlphaScreen, 2 h. Q96KQ7. 8.8% of 350,000 active. Potency, µM (titrated, usually from 102 µM), hits mostly inhibitors; also: nearly all actives have a fitted effect of over 75% in size
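Signal arises when biotinylated H3K9 peptide, once monomethylated, bridges streptavidin donor and antibody-captured acceptor beads. Enzyme at 20 nM was preincubated 15 min with test compounds; peptide 500 nM and SAM 20 uM then reacted for 2 h.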
A number is an active result; - = inactive; ? = inconclusive; . = no result given; ! = a repeat was not active; [ ] = dose if it differs, or a comment. A selection: hits, their analogues and other compounds. The true share with any hit is near 12%. Calls follow the shape of the dose curve; as a rule, active = well fitted curve in the direction sought with a large enough effect; inconclusive = small, poorly fitted or top-dose-only effect, or another doubt; inactive = no such curve, though single readings can be large; an effect the other way counts as inactive or inconclusive.

SMILES	BAZ2B block	HP1b binding inh	PLK1 PBD block	Sfp PPTase inh	JMJD2A Tudor	G9a block
Cc1ccn2c(Nc3ccccc3C)c(-c3ccncc3)nc2c1	-	-	-	-	-	-
O=[N+]([O-])c1ccc(Cl)c(/C=N/N2CCN(Cc3ccccc3)CC2)c1	10µM	-	-	-	-	39.8µM
Cc1ccc(C(=O)CSc2nc(N)cc(=O)[nH]2)cc1	-	-	-	-	-	-
Nc1nc(=O)n(C2CCCO2)cc1Br (centres undefined)	.	-	-	.	-	.
CCOC(=O)c1[nH]cnc1C(=O)Nc1cccc(Cl)c1	89.1µM	-	-	-	-	?
Cc1cc2nnc(SCC(=O)Nc3ccc(F)c(Cl)c3)n2c2ccccc12	-	-	.	.	-	-
CC(C)N1CCc2c(sc(NC(=O)c3ccc([N+](=O)[O-])o3)c2C(N)=O)C1	?	.	.	-	.	?
Cc1ccc(/C=N/NC(=S)N2CCOCC2)cc1	?	-	-	-	-	28µM
COc1cccc(C(NC(C)=O)c2nc(-c3ccoc3)cs2)c1 (centres undefined)	.	.	-	.	.	.
O=C1CCN(Cc2ccccc2)C=C1c1ccc2ccccc2c1	.	-	?	.	45µM	.
O=S(=O)(c1cccc(C(F)(F)F)c1)N1CCN(CC(O)COCc2ccccc2)CC1 (centres undefined)	.	?	-	.	13µM	.
CCOC(=O)C1CCN(S(=O)(=O)c2ccc3[nH]c4c(c3c2)CCCC4)CC1	?	?	?	-	22µM	?
Cc1cc(NC(=O)CCC(=O)N(CC(=O)NCC2CCCO2)c2cccc(C)c2C)no1 (centres undefined)	-	-	-	-	-	-
COC(=O)c1ccccc1NC(=O)C1=C(C)C(=O)OC12CCC(C)CC2 (centres undefined)	-	-	.	.	-	-
Cn1cccc1CC(=O)NNC(=S)Nc1ccc(Cl)cc1Cl	?	-	-	-	-	44.7µM
Cc1cc(N2CCN(Cc3cn(C)nc3-c3cccc(Cl)c3)CC2)cc(C)n1	45µM	-	-	-	-	.
Cn1cccc1C(=O)NC(=O)COC(=O)CNC(=O)CNC(=O)c1ccc(Cl)cc1Cl	-	-	-	-	-	?
CC(=O)c1ccc(COC(=O)c2cc3ccccc3oc2=O)cc1	-	-	-	-	-	-
Oc1ccc2ccccc2c1-c1sc(Nc2ccccc2)n[n+]1-c1ccc(F)cc1	?	-	-	-	?	40µM
Cc1ccc(C(C[N+](=O)[O-])Sc2ccc(N)cc2)cc1 (centres undefined)	?	-	6.7µM	5.6µM	-	40µM
CC(=O)c1ccc(OCC(=O)Nc2ccccc2N2CCCC2)cc1	?	-	-	-	-	.
CN(C)S(=O)(=O)c1cccc(-c2nn(-c3ccccc3)cc2/C=C(\C#N)c2nc3ccccc3[nH]2)c1	-	-	-	-	-	-
CN(C(=O)CSc1nnc(-c2ccccc2)n1C)C1CCS(=O)(=O)C1 (centres undefined)	-	-	26.7µM	-	-	-[12.7 µM]
CCCc1ccc(O)c(N=Cc2cc(Br)cc(OCC)c2O)c1	?	-	-	-	?	5.6µM
CNc1ccc(C(=O)N2CCN(S(=O)(=O)c3ccc4c(c3)OCCCO4)CC2)cc1[N+](=O)[O-]	-	-	-	-	-	-
SMILES	BAZ2B block	HP1b binding inh	PLK1 PBD block	Sfp PPTase inh	JMJD2A Tudor	G9a block
Cc1nc2ccccc2c(=O)n1/N=C/c1ccccn1	-	-	-	?	-	28.2µM
O=S(=O)(Nc1nc2ccccc2nc1Cl)c1ccccc1C(F)(F)F	-	-	-	-	-	71µM
CCOc1cc(CNc2ccc(CNc3ncn[nH]3)cc2)ccc1OCc1ccccc1	?	-	-	-	?	-
CCOC(=O)/C=C/CCC/C=C/C(=O)c1ccccc1	.	.	.	-	.	.
Fc1ccc(-c2noc3ncnc(Nc4ccc(F)cc4F)c23)cc1	-	-	.	.	-	-
COc1cc(CN(C)CC2CCCN(CCc3cccc(C(F)(F)F)c3)C2)ccc1O (centres undefined)	-	-	-	-	-	44.7µM
Cc1cc([N+](=O)[O-])ccc1NC(=O)C(C)N1CCN(c2ccccn2)CC1 (centres undefined)	-	-	-	-	-	-
Cn1c(C(=O)O)c(CC(=O)Nc2ccc(F)cc2F)c2ccccc21	-	-	-	-	-	-
Cc1ccc(Sc2ccc([N+](=O)[O-])cc2[N+](=O)[O-])nc1	44.7µM	-	-	-	?	-
CCOc1ccc(CNC(=O)c2ccc3c(c2)c(C)c(C)n3Cc2ccccc2)cc1OC	-	-	.	.	-	?
Cc1nc2ccccc2c(=O)n1/N=C/c1c(O)ccc2ccccc12	25.1µM	-	-	-	-	31.6µM
CC(=O)Nc1ccc(NC(=O)CSc2nnc(NC(=O)C3CC(=O)N(c4ccccc4)C3)s2)cc1 (centres undefined)	-	-	-	-	-	40µM
COc1ccc(C(=O)CN2CCN(c3ccc(F)cc3)CC2)cc1OC	-	-	-	-	-	40µM
CCOCC(=O)Nc1nc2ccc(OCC)cc2s1	-	-	-	-	-	-[12.7 µM]
Cc1ccc(/C=C/S(=O)(=O)NCC(=O)OCC(=O)Nc2ccc(C(N)=O)cc2)cc1	-	-	-	.	-	44.7µM
CC1CC(N(C(=O)c2ccco2)c2ccccc2)c2ccccc2N1C(=O)c1ccco1 (centres undefined)	-	-	-	-	-	-
CC(C)(C)NC(=O)[C@H]1CN(Cc2cccnc2)CCN1C[C@@H](O)C[C@@H](Cc1ccccc1)C(=O)N[C@H]1c2ccccc2C[C@H]1O	.	.	.	-	.	-
COc1ccc(NC2CCCN(Cc3cccc4cnccc34)C2)cc1 (centres undefined)	44.7µM	-	-	-	?	44.7µM
C/C(=N\NS(=O)(=O)c1ccc(Br)cc1)c1ccc(-n2ccnc2)cc1	-	-	-	.	-	?
CCCCCOC(=O)CSc1nc2c(c(=O)[nH]c(=O)n2C)n1Cc1ccc(Cl)cc1	-	-	?	?	-	40µM
COc1ccc(/C=C2\C(=O)NC(=S)N2C(=O)c2ccc(C)cc2)cc1	50µM	-	-	?	56µM	?
CNC(=O)c1nn(-c2ccc(C)cc2)ccc1=O	-	-	-	-	-	-
O=C(CCCOc1ccc(Cl)cc1Cl)Nc1cccnc1	-	-	-	-	-	44.7µM
COc1ccccc1/C=C1\SC(=O)N(CCC(=O)N2CCCCC2CCO)C1=O (centres undefined)	?	-	-	-	?	.
CC(C)(C)OC(=O)N1CCC(c2c(C(=O)NCCc3ccccc3)cnn2-c2ccc(F)cc2)CC1	-	-	.	.	-	?
SMILES	BAZ2B block	HP1b binding inh	PLK1 PBD block	Sfp PPTase inh	JMJD2A Tudor	G9a block
COc1ccc(C)cc1NC(=O)COc1cc(=O)n(C)c2ccccc12	-	-	.	.	-	-
O=C(c1ccc(S(=O)(=O)Cc2ccccc2F)c([N+](=O)[O-])c1)N1CCCC1	-	-	23.8µM	-	?	-
CCN1C(=O)/C(=C\c2ccc(-c3cccc(C(=O)OC)c3)o2)SC1=Nc1ccc(C(=O)O)cc1	-	.	.	-	.	.
O=C(NCC1COc2ccccc2O1)c1cc(S(=O)(=O)N2CCOCC2)ccc1F (centres undefined)	-	-	-	.	-	22µM
CC(=O)Nc1ccc(S(=O)(=O)N2c3ccccc3NC(=O)CC2C)c(Cl)c1 (centres undefined)	-	-	-	-	-	.
NC(=S)NN=Cc1cc(-c2cccc(N)c2)ccn1	.	.	-	.	.	.
